Laboratory results published in publication PMC10812921, “Transcriptional Coactivator BOB1 (OBF1, OCA-B) Modulates the Specificity of DNA Recognition by the POU-Domain Factors OCT1 and OCT2 in a Monomeric Configuration”.

Tests used:
POU1 (OCT1 POU domain) = POU1 (OCT1 POU domain) (human, UniProt P14859 260-458); assay: EMSA-SELEX-seq; no BOB1; 20 mM Tris-HCl pH 7.6, 140 mM NaCl, 10% glycerol, 0.5 mM EDTA, 0.05% Triton X-100, 0.1 mg/mL BSA, 0.1 mg/mL poly(dI-dC), 5 mM DTT, room temperature, 20 min; high values mean tight binding; details: protein: recombinant; dsDNA, one strand shown
Sequence of POU1 (OCT1 POU domain) (P14859 260-458): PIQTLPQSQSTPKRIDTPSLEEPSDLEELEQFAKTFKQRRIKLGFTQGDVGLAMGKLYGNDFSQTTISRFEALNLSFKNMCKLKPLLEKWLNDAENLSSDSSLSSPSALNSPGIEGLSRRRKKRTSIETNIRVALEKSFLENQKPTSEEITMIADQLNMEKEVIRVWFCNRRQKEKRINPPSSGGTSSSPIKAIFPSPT
How it was run: (§1)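 After expression in E. coli BL21, tagged POU-domain proteins were purified under denaturing conditions and then renatured. Each binding reaction held 30 ng protein and 300 ng of a PCR-amplified double-stranded random 35-nt library in 20 μL Tris–HCl pH 7.6 binding buffer, with or without 28 ng coactivator protein, for 20 min at RT. Bands holding complexes were cut from native 6% PAGE, eluted and PCR-amplified across four rounds, and the output was Illumina-sequenced. The value given for binding preference is the share, in percent, of sequenced 8-mers fitting a motif pattern.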

POU2 (OCT2 POU domain) = molecular target: T1, POU2 (OCT2 POU domain) (human, UniProt P09086 175-386); assay: as above; details: protein: recombinant; dsDNA, one strand shown
T1 sequence: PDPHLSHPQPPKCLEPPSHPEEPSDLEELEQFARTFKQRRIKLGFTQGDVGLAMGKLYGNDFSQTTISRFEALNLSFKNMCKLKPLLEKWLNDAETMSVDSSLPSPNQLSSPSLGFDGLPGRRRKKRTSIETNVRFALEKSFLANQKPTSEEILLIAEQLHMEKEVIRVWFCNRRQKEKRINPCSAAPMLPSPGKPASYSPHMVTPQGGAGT
How it was run: as §1

[1] = molecular target: POU1 (OCT1 POU domain);BOB1 (OBF1, OCA-B) (human;human, UniProt P14859;Q16633 260-458;1-256, |); assay: EMSA-SELEX-seq; with BOB1 (ternary complex band); 20 mM Tris-HCl pH 7.6, 140 mM NaCl, 10% glycerol, 0.5 mM EDTA, 0.05% Triton X-100, 0.1 mg/mL BSA, 0.1 mg/mL poly(dI-dC), 5 mM DTT, room temperature, 20 min; high values mean tight binding; details: protein: recombinant;recombinant; copies: 1;1; dsDNA, one strand shown
How it was run: as §1

[2] = molecular target: T2, POU2 (OCT2 POU domain);BOB1 (OBF1, OCA-B) (human;human, UniProt P09086;Q16633 175-386;1-256, |); assay: as above; details: protein: recombinant;recombinant; copies: 1;1; dsDNA, one strand shown
T2 sequence 1: T1 sequence
T2 sequence 2: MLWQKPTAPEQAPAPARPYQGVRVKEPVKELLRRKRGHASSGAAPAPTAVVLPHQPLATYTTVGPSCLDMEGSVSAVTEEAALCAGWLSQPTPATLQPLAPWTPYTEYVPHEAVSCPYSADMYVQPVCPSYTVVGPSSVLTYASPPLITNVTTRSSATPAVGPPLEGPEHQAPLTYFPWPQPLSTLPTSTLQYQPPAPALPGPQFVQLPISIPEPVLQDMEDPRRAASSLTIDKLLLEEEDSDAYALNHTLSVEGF
How it was run: as §1

ATGTCAAG
binding signal (POU1 (OCT1 POU domain)): 0.0378 % of ANNNNAAN 8-mers | binding signal (POU2 (OCT2 POU domain)): 0.0535 % of ANNNNAAN 8-mers | binding signal [1]: 0.0406 % of ANNNNAAN 8-mers | binding signal [2]: 0.052 % of ANNNNAAN 8-mers

AACTAAAA
binding signal (POU1 (OCT1 POU domain)): 0.0431 % of ANNNNAAN 8-mers | binding signal (POU2 (OCT2 POU domain)): 0.0478 % of ANNNNAAN 8-mers | binding signal [1]: 0.0386 % of ANNNNAAN 8-mers | binding signal [2]: 0.0305 % of ANNNNAAN 8-mers

ATGGGAAC
binding signal (POU1 (OCT1 POU domain)): 0.0496 % of ANNNNAAN 8-mers | binding signal (POU2 (OCT2 POU domain)): 0.0443 % of ANNNNAAN 8-mers | binding signal [1]: 0.0488 % of ANNNNAAN 8-mers | binding signal [2]: 0.0421 % of ANNNNAAN 8-mers

ACCCCAAT
binding signal (POU1 (OCT1 POU domain)): 0.0145 % of ANNNNAAN 8-mers | binding signal (POU2 (OCT2 POU domain)): 0.0167 % of ANNNNAAN 8-mers | binding signal [1]: 0.0172 % of ANNNNAAN 8-mers | binding signal [2]: 0.019 % of ANNNNAAN 8-mers

ATAATAAG
binding signal (POU1 (OCT1 POU domain)): 0.182 % of ANNNNAAN 8-mers | binding signal (POU2 (OCT2 POU domain)): 0.258 % of ANNNNAAN 8-mers | binding signal [1]: 0.094 % of ANNNNAAN 8-mers | binding signal [2]: 0.126 % of ANNNNAAN 8-mers

AACAGAAA
binding signal (POU1 (OCT1 POU domain)): 0.042 % of ANNNNAAN 8-mers | binding signal (POU2 (OCT2 POU domain)): 0.0409 % of ANNNNAAN 8-mers | binding signal [1]: 0.0355 % of ANNNNAAN 8-mers | binding signal [2]: 0.033 % of ANNNNAAN 8-mers

ACATAAAG
binding signal (POU1 (OCT1 POU domain)): 0.0934 % of ANNNNAAN 8-mers | binding signal (POU2 (OCT2 POU domain)): 0.108 % of ANNNNAAN 8-mers | binding signal [1]: 0.0663 % of ANNNNAAN 8-mers | binding signal [2]: 0.0759 % of ANNNNAAN 8-mers

ACTCTAAA
binding signal (POU1 (OCT1 POU domain)): 0.0271 % of ANNNNAAN 8-mers | binding signal (POU2 (OCT2 POU domain)): 0.0299 % of ANNNNAAN 8-mers | binding signal [1]: 0.0285 % of ANNNNAAN 8-mers | binding signal [2]: 0.0248 % of ANNNNAAN 8-mers

ATGACAAC
binding signal (POU1 (OCT1 POU domain)): 0.0259 % of ANNNNAAN 8-mers | binding signal (POU2 (OCT2 POU domain)): 0.0207 % of ANNNNAAN 8-mers | binding signal [1]: 0.0277 % of ANNNNAAN 8-mers | binding signal [2]: 0.0355 % of ANNNNAAN 8-mers

AGTGGAAT
binding signal (POU1 (OCT1 POU domain)): 0.0995 % of ANNNNAAN 8-mers | binding signal (POU2 (OCT2 POU domain)): 0.121 % of ANNNNAAN 8-mers | binding signal [1]: 0.0847 % of ANNNNAAN 8-mers | binding signal [2]: 0.104 % of ANNNNAAN 8-mers

ATACAAAG
binding signal (POU1 (OCT1 POU domain)): 0.0984 % of ANNNNAAN 8-mers | binding signal (POU2 (OCT2 POU domain)): 0.0938 % of ANNNNAAN 8-mers | binding signal [1]: 0.139 % of ANNNNAAN 8-mers | binding signal [2]: 0.09 % of ANNNNAAN 8-mers

ACGGTAAA
binding signal (POU1 (OCT1 POU domain)): 0.0389 % of ANNNNAAN 8-mers | binding signal (POU2 (OCT2 POU domain)): 0.0524 % of ANNNNAAN 8-mers | binding signal [1]: 0.0507 % of ANNNNAAN 8-mers | binding signal [2]: 0.0504 % of ANNNNAAN 8-mers

AGAGGAAT
binding signal (POU1 (OCT1 POU domain)): 0.0828 % of ANNNNAAN 8-mers | binding signal (POU2 (OCT2 POU domain)): 0.115 % of ANNNNAAN 8-mers | binding signal [1]: 0.0652 % of ANNNNAAN 8-mers | binding signal [2]: 0.0859 % of ANNNNAAN 8-mers

ATATCAAG
binding signal (POU1 (OCT1 POU domain)): 0.0641 % of ANNNNAAN 8-mers | binding signal (POU2 (OCT2 POU domain)): 0.0552 % of ANNNNAAN 8-mers | binding signal [1]: 0.0453 % of ANNNNAAN 8-mers | binding signal [2]: 0.0479 % of ANNNNAAN 8-mers

AATGCAAC
binding signal (POU1 (OCT1 POU domain)): 0.0435 % of ANNNNAAN 8-mers | binding signal (POU2 (OCT2 POU domain)): 0.0409 % of ANNNNAAN 8-mers | binding signal [1]: 0.046 % of ANNNNAAN 8-mers | binding signal [2]: 0.0413 % of ANNNNAAN 8-mers

AGGTAAAA
binding signal (POU1 (OCT1 POU domain)): 0.129 % of ANNNNAAN 8-mers | binding signal (POU2 (OCT2 POU domain)): 0.1 % of ANNNNAAN 8-mers | binding signal [1]: 0.146 % of ANNNNAAN 8-mers | binding signal [2]: 0.085 % of ANNNNAAN 8-mers

ATTAGAAG
binding signal (POU1 (OCT1 POU domain)): 0.0786 % of ANNNNAAN 8-mers | binding signal (POU2 (OCT2 POU domain)): 0.101 % of ANNNNAAN 8-mers | binding signal [1]: 0.0585 % of ANNNNAAN 8-mers | binding signal [2]: 0.066 % of ANNNNAAN 8-mers

AACGCAAG
binding signal (POU1 (OCT1 POU domain)): 0.016 % of ANNNNAAN 8-mers | binding signal (POU2 (OCT2 POU domain)): 0.0219 % of ANNNNAAN 8-mers | binding signal [1]: 0.0222 % of ANNNNAAN 8-mers | binding signal [2]: 0.0281 % of ANNNNAAN 8-mers

AAACCAAT
binding signal (POU1 (OCT1 POU domain)): 0.0336 % of ANNNNAAN 8-mers | binding signal (POU2 (OCT2 POU domain)): 0.0265 % of ANNNNAAN 8-mers | binding signal [1]: 0.0437 % of ANNNNAAN 8-mers | binding signal [2]: 0.0347 % of ANNNNAAN 8-mers

ACGAAAAC
binding signal (POU1 (OCT1 POU domain)): 0.0256 % of ANNNNAAN 8-mers | binding signal (POU2 (OCT2 POU domain)): 0.0259 % of ANNNNAAN 8-mers | binding signal [1]: 0.0289 % of ANNNNAAN 8-mers | binding signal [2]: 0.0264 % of ANNNNAAN 8-mers

AGATTAAG
binding signal (POU1 (OCT1 POU domain)): 0.0656 % of ANNNNAAN 8-mers | binding signal (POU2 (OCT2 POU domain)): 0.088 % of ANNNNAAN 8-mers | binding signal [1]: 0.0581 % of ANNNNAAN 8-mers | binding signal [2]: 0.0619 % of ANNNNAAN 8-mers

AGACCAAT
binding signal (POU1 (OCT1 POU domain)): 0.0275 % of ANNNNAAN 8-mers | binding signal (POU2 (OCT2 POU domain)): 0.0219 % of ANNNNAAN 8-mers | binding signal [1]: 0.0261 % of ANNNNAAN 8-mers | binding signal [2]: 0.033 % of ANNNNAAN 8-mers

AATAAAAG
binding signal (POU1 (OCT1 POU domain)): 0.106 % of ANNNNAAN 8-mers | binding signal (POU2 (OCT2 POU domain)): 0.121 % of ANNNNAAN 8-mers | binding signal [1]: 0.118 % of ANNNNAAN 8-mers | binding signal [2]: 0.101 % of ANNNNAAN 8-mers

ACAGAAAA
binding signal (POU1 (OCT1 POU domain)): 0.0389 % of ANNNNAAN 8-mers | binding signal (POU2 (OCT2 POU domain)): 0.0472 % of ANNNNAAN 8-mers | binding signal [1]: 0.0472 % of ANNNNAAN 8-mers | binding signal [2]: 0.0322 % of ANNNNAAN 8-mers

ACCTCAAC
binding signal [1]: 0.0129 % of ANNNNAAN 8-mers | binding signal [2]: 0.0107 % of ANNNNAAN 8-mers

ATATTAAC
binding signal (POU1 (OCT1 POU domain)): 0.151 % of ANNNNAAN 8-mers | binding signal (POU2 (OCT2 POU domain)): 0.189 % of ANNNNAAN 8-mers | binding signal [1]: 0.0667 % of ANNNNAAN 8-mers | binding signal [2]: 0.0751 % of ANNNNAAN 8-mers

ACCACAAC
binding signal (POU1 (OCT1 POU domain)): 0.0107 % of ANNNNAAN 8-mers | binding signal (POU2 (OCT2 POU domain)): 0.0132 % of ANNNNAAN 8-mers

ATGCGAAT
binding signal (POU1 (OCT1 POU domain)): 0.124 % of ANNNNAAN 8-mers | binding signal (POU2 (OCT2 POU domain)): 0.165 % of ANNNNAAN 8-mers | binding signal [1]: 0.0901 % of ANNNNAAN 8-mers | binding signal [2]: 0.128 % of ANNNNAAN 8-mers

AACCCAAA
binding signal (POU1 (OCT1 POU domain)): 0.0233 % of ANNNNAAN 8-mers | binding signal (POU2 (OCT2 POU domain)): 0.0173 % of ANNNNAAN 8-mers | binding signal [1]: 0.0277 % of ANNNNAAN 8-mers | binding signal [2]: 0.0206 % of ANNNNAAN 8-mers
